# High-throughput results as filed in PubChem BioAssay.
# Sampled rows, rich in hits. Any-hit rate of the full collection: about 3.9%.
# BoNT-F LC inh: BoNT/F light chain protease inhibitors, primary screen, biochemical, flow cytometry, MLPCN library. Botulinum neurotoxin type F light chain protease (Clostridium botulinum). Multiplex microsphere protease cleavage assay. inhibition, % at 10 µM. 360,000 tested, 0.22% active. AID 588497, 2011; in the data active = inhibition above about 35%, passing the limit was not always enough; inconclusive = no clear call, values can overlap the other calls; note: plate controls were buffer without enzyme for full effect and enzyme alone for no effect
# Autofluor counter: compound fluorescence in toxin protease inhibitor counterscreen; AID 624483; fluorescence intensity (concentration not given with the values); compound autofluorescence counterscreen, microsphere flow cytometry; active compounds read high; 360,000 tested, 3.1% active; in the data active = fluorescence intensity above about 16000; inconclusive = no clear call, values can overlap the other calls
# CCHF vOTU inh: CCHFV vOTU protease inhibitors, primary screen, biochemical, Pep-AMC substrate, fluorescence; inhibition, % at 11.5 µM; 370,000 tested, 0.55% active; AID 651958, 2012; in the data active = inhibition above about 30%; note: 0% = vehicle wells with enzyme and 100% = no enzyme wells
# BoNT-A LC inh2: BoNT/A light chain protease inhibitors, primary screen, biochemical, flow cytometry, MLPCN library; multiplex microsphere protease substrate cleavage; Botulinum neurotoxin type A light chain protease (Clostridium botulinum A str. ATCC 3502); inhibition, % at 10 µM; 360,000 tested, 0.17% active; AID 588499, 2011; note: plate controls were buffer without enzyme for full effect and enzyme alone for no effect
# Anthrax LF inh2: Bacillus anthracis LF protease inhibitors, primary screen, biochemical, multiplex microsphere, MLPCN library; inhibition, % at 10 µM; multiplex microsphere protease cleavage assay; 360,000 tested, 0.12% active; Lethal factor (Bacillus anthracis), P15917; note: plate controls were buffer without enzyme for full effect and enzyme alone for no effect
# 3CLpro inhibitor: SARS-CoV 3CLpro protease inhibitors, primary screen, biochemical, quenched FRET. Replicase polyprotein 1ab (Severe acute respiratory syndrome coronavirus), P0C6X7. inhibition, % at 6 µM. 290,000 tested, 0.14% active. recombinant SARS-CoV 3CLpro, quenched FRET peptide cleavage. AID 1706, 2009; in the data active = inhibition above about 12%
# An asterisk follows results filed as active; ? = inconclusive; . = no result given. Cut-off read from the data, not from the text of the source, unless noted: active = inhibition above about 30%; inconclusive = no clear call, values can overlap the other calls; inactive = below that.
SMILES,BoNT-F LC inh,Autofluor counter,CCHF vOTU inh,BoNT-A LC inh2,Anthrax LF inh2,3CLpro inhibitor
CCN1C(=O)C(=Cc2cc(C)n(C3CC3)c2C)C(=O)N(CC)C1=S,8,2840,-5,41*,16,-5
CCn1c(=O)cc(SCC(=O)NCCCN2CCN(c3ccc(F)cc3)CC2)c2ccccc21,1,20024*,-1,2,0,4
O=C(CCN1C(=O)COc2ccccc21)NCc1ccco1,-12,10601,-10,-2,-3,2
CCn1c(=O)c(C(=O)NCc2cccnc2)c(O)c2ccccc21,-9,10042,-19,-1,-2,0
O=C(NCc1ccccc1)C1(c2ccccc2)CCN(S(=O)(=O)c2ccccc2)CC1,-2,16987*,-1,-1,-2,-4
S=c1[nH]nc(Cc2ccccc2)n1-c1ccccc1,1,19172*,-2,?,1,-4
CCCCNC(=O)c1ccc2c(c1)ncn2C1CCCCC1,-5,3218,8,1,5,-1
CC(=O)NCCOC(=O)Nc1ccncc1,9,20618*,-3,6,-16,-3
Cc1cccc(C(=O)Nc2c(-c3ccc(C(F)(F)F)cc3)nc3ncccn23)c1,.,.,15,.,.,.
Clc1ccc(Cn2ccc(-c3ccc4c(c3)OCO4)n2)cc1Cl,-2,23441*,8,0,-1,4
O=C(O)CCCCCNC(=O)CCn1nnc2ccccc2c1=O,6,21187*,-1,?,-2,-2
CCn1c(SCc2c(F)cccc2F)nc2sc3c(c2c1=O)CCCC3,.,.,-1,.,.,.
COc1cc(/C=N/NC(=O)C(Cc2c[nH]c3ccccc23)NC(=O)OCC(C)C)cc([N+](=O)[O-])c1O (centres undefined),11,2533,25,1,-2,2
CCCn1c(SCC(=O)Nc2ccccc2N2CCOCC2)nc2c1c(=O)n(C)c(=O)n2C,?,2836,0,0,0,-1
Cc1cc(C)n(-c2nc3ccccc3nc2N2CCCCCC2)n1,11,3565,3,16,13,-3
CCc1cc(/C(Cc2ccccn2)=N\O)c(O)cc1O,-14,18010*,4,?,-2,2
CCOC(=O)C1CCN(C(=O)c2cn(CCOC)c(=O)c3c2c2ccccc2n3C)CC1,-1,23452*,-36,0,-6,-3
O=C(Nc1ccc2c(c1)CCC2)C1COc2ccccc2O1 (centres undefined),0,23530*,-6,0,-6,1
CCCCN(C)C(=O)c1cn(C(C)c2ccccc2)nn1 (centres undefined),.,.,4,.,.,.
COc1cccc(CNC(=O)C2CCN(S(=O)(=O)N3CCCCC3)CC2)c1,-2,21716*,-10,-5,-2,0
CCOC(=O)N[C@@H](Cc1cccnc1)C(=O)N1CCC[C@H]1C(=O)NC1CCCC1,.,.,-3,.,.,.
O=C(N[C@H](C(=O)N1CCC[C@H]1C(=O)NC1CCCC1)c1ccccc1)c1ccccc1,.,.,-6,.,.,.
CCn1ncc(C(=O)Nc2cccc(Cl)c2)c1C,-4,9792,6,1,-5,4
COc1cccc(NC(=O)NC2CCCCN(Cc3ccc(C)cc3)C2=O)c1 (centres undefined),.,.,17,.,.,.
CN(C(=S)NC(=O)c1ccccc1Br)C1CCCCC1,-2,16560*,.,-1,-5,-1
SMILES,BoNT-F LC inh,Autofluor counter,CCHF vOTU inh,BoNT-A LC inh2,Anthrax LF inh2,3CLpro inhibitor
Cc1cc(C)n(-c2nc3ccccc3nc2N2CCCC2)n1,4,19617*,-12,3,1,3
CC1CCC/C(=N\NS(=O)(=O)c2ccccc2)C1 (centres undefined),0,4702,-5,0,-4,-3
COC(=O)COc1nsnc1N1CCOCC1,-9,24961*,-5,-6,-13,0
C[C@H](O)[C@@H]1CN2CCc3c([nH]c4c(-c5ccccc5)cccc34)[C@@H]2C[C@@H]1N(C)C(=O)NC1CCCCC1,.,.,-5,.,.,.
Cc1cc(NC(=O)c2cc(C)on2)no1,-3,23413*,2,0,0,-4
COc1cccc(NC(=O)Nc2nc3ncccn3c2-c2ccc(F)c(F)c2)c1,.,.,-25,.,.,.
O=C(NC1CCCCN(Cc2cccc(Cl)c2)C1=O)c1ccccn1 (centres undefined),.,.,-2,.,.,.
COc1ccc(-n2c(C(C)n3nc(C)c([N+](=O)[O-])c3C)n[nH]c2=S)cc1 (centres undefined),12,9879,0,0,-13,1
O=C(CSc1nc2ccccc2c(=O)n1NC(=O)Cc1ccccc1)NCCc1ccccc1,3,21231*,-9,3,-2,-2
COc1cccc(/C=C2\CC3(OC(=O)c4ccc(Cl)cc4)CCCN2C3)c1 (centres undefined),.,.,1,.,.,.
COC(=O)[C@@]12CCCCC=C1N(CCc1ccc(Cl)cc1)C(=O)[C@H]2CC(=O)NCCc1ccccc1OC,.,.,1,.,.,.
COc1cccc(Cn2cnc3c(N)c(C)c(C)cc32)c1,2,3394,3,-1,-2,8
CC(=O)NC1(C(F)(F)F)C(=O)N(Cc2ccccc2)C2=C1C(=O)CC(C)(C)C2 (centres undefined),-2,10263,-7,0,7,-5
COc1ccc2[nH]cc(C(C)c3c[nH]c4ccccc34)c2c1 (centres undefined),.,.,7,.,.,.
Cc1nnc(NC(=O)CSc2nc3c(c(=O)n(C)c(=O)n3C)n2C(C)C)s1,4,4381,0,1,-1,3
N/C(=N\S(=O)(=O)c1cc(C(F)(F)F)cc(C(F)(F)F)c1)c1ccncc1,-7,6541,14,0,2,4
C=CCNC(=O)c1ccc(N(C)S(=O)(=O)c2ccc(OC)cc2)cc1,-4,16765*,-5,-2,0,1
O=C(Nc1cccc(NC(=O)C2CCCO2)c1)C1CCCO1 (centres undefined),-2,?,-7,-1,-3,-4
Cc1ccc(NC(=O)NC2C(NC(=O)Nc3ccc(C)cc3)N(C)C(=O)N2C)cc1 (centres undefined),17,18428*,2,?,-17,0
CN(c1cccc(NC(=O)Nc2cccc(Cl)c2)c1)S(C)(=O)=O,7,4253,3,0,5,4
COc1ccc(NS(=O)(=O)c2cc([N+](=O)[O-])ccc2NN=Cc2ccccc2OCC(=O)O)cc1,7,6856,14,-3,-5,.
C=CCSc1nc2c(cc1C#N)CCC2,7,21788*,0,?,-6,-5
O=C(Nc1ccccc1F)c1ccco1,-16,9353,-6,-1,-3,-2
CN1C(=O)CC(NNC(=O)c2ccc(Cl)cc2)C1=O (centres undefined),-10,22298*,2,-9,-3,0
OCCNC(=S)Nc1ccc2c(c1)OCCO2,?,4551,5,-2,30*,4
C=CCC[C@H](CCCCC)OC(=O)/C=C/[C@H](O)[C@@H](O)C[C@H](O)CC=C,-1,4188,20,-1,-4,.
CCOC(=O)[C@@]12CCCC3=C1N(CCC3)C(=O)[C@H]2CC(=O)NCc1cccc(C(F)(F)F)c1,.,.,15,.,.,.
COc1cccc(C(=O)N2CCCc3ccccc32)c1,-11,17528*,1,-3,-2,5
